High-throughput results from PubChem.
PNC inhibitor – blocks assembly of the perinucleolar compartment | PC3M PTB-GFP, PNC prevalence imaging, 16 h; stronger effect = lower value | activity change (PNC), negative = inhibition, % at 10 µM | 140,000 tested, 3.1% active | AID 2417;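 active = readout at or below -70, meaning at least 70% loss of cells showing the perinucleolar compartment, a nuclear body marking cancer cells; inconclusive = readout between -30 and a set limit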;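 note: plate controls were DMSO wells for no effect and camptothecin positive control wells for full effect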
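Compounds are pinned in duplicate onto adhered PC3M cells stably expressing GFP-tagged PTB and incubated 16 h at 37 C. Cells are then fixed, nuclei stained with Hoechst, and PNC-positive cells counted.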
ALDH1A1 block – blocks purified human ALDH1A1 activity; Purified ALDH1A1, NADH fluorescence, propionaldehyde substrate; Potency, µM (top dose mostly 75.3 µM), for inactives: top-dose activity, negative = inhibition, most hits filed as inhibitors; 220,000 tested, 7.3% active; AID 1030;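 note: potency is the fitted concentration of half-maximal effect; plate controls were no enzyme wells and a reference inhibitor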
12-hLO inh – blocks human 12-lipoxygenase activity; P18054; purified 12-hLO, xylenol orange hydroperoxide absorbance; Potency, µM (highest dose often 57.1 µM), inactives show at the highest dose activity change, negative = inhibition, actives largely listed as inhibitors; 150,000 tested, 0.12% active; AID 1452; active = well fitted inhibition curve with a large enough effect; inconclusive = small, poorly fitted or top-dose-only effect; note: potency is the fitted concentration of half-maximal effect; nearly all actives have a fitted effect of over 55% in size
Target sequence (P18054 whole entry, looked up): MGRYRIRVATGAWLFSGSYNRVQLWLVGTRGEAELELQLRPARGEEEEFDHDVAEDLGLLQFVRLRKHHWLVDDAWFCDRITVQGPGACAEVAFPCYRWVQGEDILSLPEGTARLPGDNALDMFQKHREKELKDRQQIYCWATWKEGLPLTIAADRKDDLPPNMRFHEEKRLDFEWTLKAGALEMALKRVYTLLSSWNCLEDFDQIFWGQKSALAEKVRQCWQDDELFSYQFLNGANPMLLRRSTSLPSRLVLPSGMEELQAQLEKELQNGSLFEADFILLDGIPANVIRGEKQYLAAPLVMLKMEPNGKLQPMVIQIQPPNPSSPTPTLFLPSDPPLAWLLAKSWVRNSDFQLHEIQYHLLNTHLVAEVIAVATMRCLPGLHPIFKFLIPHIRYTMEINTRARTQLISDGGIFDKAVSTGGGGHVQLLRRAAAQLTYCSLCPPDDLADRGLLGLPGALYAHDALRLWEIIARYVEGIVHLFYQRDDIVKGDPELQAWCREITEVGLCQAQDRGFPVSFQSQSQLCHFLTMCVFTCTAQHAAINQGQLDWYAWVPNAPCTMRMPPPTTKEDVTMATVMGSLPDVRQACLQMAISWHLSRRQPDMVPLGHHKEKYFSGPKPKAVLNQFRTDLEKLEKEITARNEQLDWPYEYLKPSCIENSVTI
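150 nM 12hLO, 25 mM Hepes pH 7.0 + 0.01% Triton X-100; cpd preinc 15 min RT; 40 uM arachidonic acid, 30 min RT; Fe-XO 30 min; A573/A405 ratio as read-out.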
HPGD inh – HPGD (human) dehydrogenase inhibition. P15428. purified HPGD, NADH fluorescence kinetic, PGE2 substrate. Potency, µM, inactives show top-dose activity change, negative = inhibition, actives largely listed as inhibitors. 150,000 tested, 4.3% active. AID 894; note: potency is the fitted concentration of half-maximal effect
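NADH formation kinetics: reaction with 30 uM PGE2 and 1 mM NAD+ (final), 20 nM enzyme, Tris-HCl pH 8 with Tween 20, after 15 min compound preincubation at room temperature. Fluorescence change, last versus first of five reads.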
Lamin A splicing – LMNA splicing modulation. HeLa LMNA splicing GFP/RFP minigene ratio, 48 h. Potency, µM (series often up to 46.1 µM), for the others: at the top dose ratio change, negative = inhibition, most hits filed as inhibitors. 200,000 tested, 0.01% active. AID 1487; active = well fitted inhibition curve with a large enough effect in the signal ratio, with a control signal flat, not every such curve was filed as active; inconclusive = small, poorly fitted or top-dose-only effect, or effect the other way, or a change in a side signal; the % refers to the signal ratio; note: potency is the fitted concentration of half-maximal effect
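Read-out is the ratio of GFP to DsRed2 object intensity, acquired by 488 nm laser-scanning cytometry on HeLa lamin A-EGFP minigene reporter cells. Compound incubation 48 hrs at 37 °C in Opti-MEM with 2% FBS; DMSO 0.5% final.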
Numbers without * were called inactive; u = inconclusive; x = not tested or not shown; [ ] = dose if it differs, or a comment. Most compounds without a hit are left out; they make up all but 10% or so of the library. Unless noted, calls come from the whole dose curve; as a rule, active = well fitted inhibition curve with a large enough effect (not every such curve was filed as active); inconclusive = small, poorly fitted or top-dose-only effect, or another doubt; inactive = no such curve, though single readings can be large or run the other way. Unless noted, % is set by controls: 0 for no effect and ±100 for the full control effect.

SMILES	PNC inhibitor	ALDH1A1 block	12-hLO inh	HPGD inh	Lamin A splicing
COc1ccc(Cc2nnc(NC(=O)C3CCCO3)s2)cc1OC (stereo not drawn)	u	u	-5%	-14%	-15%
c1ccc2c(c1)CC1(CCCCC1)n1nnnc1-2	u	13µM*	-1%	-3%	u
O=C1CC(Sc2nnnn2C2CCCCC2)C(=O)N1c1ccccc1 (stereo not drawn)	-100*	3.5µM*	1%	u	-1%
O=C(O)COc1ccc(/C=N/n2cnc3scc(-c4cccs4)c3c2=O)cc1	28	7.1µM*	-3%	-23%	-8%
O=C(NCCc1ccccc1)c1ccncc1	-29	10%	-8%	-6%	5%
N#Cc1c2ccccc2nc2ccccc12	x	u	x	x	19%[46 µM]
CC(C)CN=Cc1c(O)c([N+](=O)[O-])cc2oc3c(c12)CCCC3	0	28µM*	-5%	-15%	-12%
Cc1ccccc1C(=O)c1c[nH]c(C(=O)NCC2CCCO2)c1 (stereo not drawn)	25	u	-3%	6.3µM*	u
CC(/C=C/c1ccco1)=N/NC(=O)Cc1cccs1	17	2.8µM*	-13%	-21%	1%
COc1cccc(Cn2c(=O)c(-c3cccs3)nc3cnc(N4CCN(C)CC4)nc32)c1	x	-5%	-4%	-10%	x
Cc1c(C(=O)OC2CCCC2C)[nH]c2c1C(=O)CCC2 (stereo not drawn)	22	8.9µM*	-8%	-15%	u
Cc1ccccc1CSc1nc2c(c(=O)[nH]1)CCCC2	13	10%	3%	4µM*	6%
S=c1[nH]nc(Cc2ccccc2)n1-c1cccc2ccccc12	14	u	-11%	16µM*	3%
COc1ccc(N2CCN(C(=O)CSc3ccccc3N)CC2)cc1	u	25µM*	6%	u	u
COc1ccc(/C=C(/C(=O)c2cccs2)N2C=CC=CC2=C(C#N)C#N)cc1	6	u	-11%	x	u
Cc1onc(-c2ccccc2Cl)c1C(=O)N1CCN(c2nc3ccccc3s2)CC1	-113*	14µM*	-6%	-16%	u
Cc1ccc(S(=O)(=O)NCC23C=CC(O2)C2C(=O)N(c4ccccc4)C(=O)C23)cc1 (stereo not drawn)	9	3.5µM*	-5%	u	3%
CCS(=O)(=O)Nc1ccc(-c2nnc(SCC(=O)c3ccc(NC(C)=O)c(OC)c3)o2)cc1	25	4%	-2%	0.79µM*	18%
O=C(NCc1ccco1)c1ccc2ccccc2c1	u	1%	-5%	32µM*	-5%
Cc1ccc(C(=O)CSc2nnc(-c3ccco3)n2Cc2ccccc2)cc1	-17	0%	-8%	-20%	u
CCN(CC)S(=O)(=O)c1ccc(C(=O)NCc2n[nH]c(=S)n2-c2ccc(Cl)c(Cl)c2)cc1	x	1.4µM*	x	x	x
CN(C)CCNC(=O)c1ccc(Cc2nc3ccccc3[nH]2)cc1	x	-3%	1%	3%	x
CC(C)c1ccc(/C=N/NC(=O)C(=O)NCCCN2CCOCC2)cc1	34	14µM*	-1%	-8%	-6%
COc1ccc(NC(=O)Cn2cnc3c(nc4n3CCCCC4)c2=O)c(OC)c1	x	x	x	x	6%[46 µM]
O=C(O)[C@@H](Br)[C@@H](Br)c1ccccc1[N+](=O)[O-]	x	3%[13.5 µM]	-3%[11.4 µM]	-3%	x
SMILES	PNC inhibitor	ALDH1A1 block	12-hLO inh	HPGD inh	Lamin A splicing
Cc1ccc(-c2csc3ncnc(Sc4nnc(CN5CCCCCC5=O)o4)c23)cc1	u	7.9µM*	-14%	-27%	u
COc1cc(Cl)c(C)cc1NC(=O)CSCc1nc(-c2ccc(OC)c(OC)c2)no1	x	x	x	x	5%[46 µM]
O=C(NCCNC(=O)C(c1ccccc1)c1ccccc1)c1ccco1	u	40µM*	-7%	-3%	-7%
O=C(O)CCNc1ncnc2nc[nH]c12	x	14%[13.5 µM]	-3%[11.4 µM]	-2%	x
Cc1ccsc1C(=O)N1CC(=O)Nc2ccccc21	u	-2%	-4%	-14%	-17%
Cc1cc(F)c(F)c(C(=O)N2CCCCC2C)c1Cl (stereo not drawn)	x	6%	x	x	-4%[46 µM]
CCNc1ncc2nc(-c3cn(C)c4ccccc34)c(=O)n(-c3ccccc3)c2n1	x	12%	x	x	u
COc1ccc(CCNC(=O)C2CCN(Cc3nc(-c4cccc(Cl)c4)oc3C)CC2)cc1OC	-83*	-4%	-2%	-6%	u
CC(C)(C)NS(=O)(=O)c1ccc(-c2csnn2)s1	15	-5%	-6%	-20%	17%
Cn1cc(Cl)c(C(=O)N/N=C/c2ccc(OS(=O)(=O)c3ccccc3)cc2)n1	-100*	u	10%	u	1%
COC(=O)c1c(C)sc(-c2c(-c3ccc(F)cc3)[nH]c3[nH]c(=O)[nH]c(=O)c23)c1O	x	x	x	x	12%[46 µM]
